# Source: the supplement of paper PMC6555819
# How the values were obtained:
# Assay in all cases: PBM binding z-score (relative to random genomic background probes); higher = stronger binding; sequences stand for … in GC…GCGATTGACAGCGTAGAATGAAGG
# [1] = system: FXR:RXRa (NR concentration 270 nM, RXRa partner concentration 90 nM)
# How it was run: (§1)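 Binding z-scores were set against random background probes. The data came from custom Agilent 4×180K protein-binding microarrays carrying double-stranded probes with 34-nt variable regions, incubated 1 h with ligand-free nuclear receptor dimers. Partner-specific antibodies detected binding, and scanned fluorescence was regression-normalized.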
# [2] = system: LXRa:RXRa (NR concentration 270 nM, RXRa partner concentration 90 nM)
# How it was run: as §1
# [3] = system: LXRa homodimer (NR concentration 270 nM)
# How it was run: as §1
# [4] = system: LXRb:RXRa (NR concentration 270 nM, RXRa partner concentration 90 nM)
# How it was run: as §1
# [5] = system: LXRb homodimer (NR concentration 270 nM)
# How it was run: as §1
# [6] = system: PPARa:RXRa (NR concentration 270 nM, RXRa partner concentration 90 nM)
# How it was run: as §1
# [7] = system: PPARg:RXRa (NR concentration 180 nM, RXRa partner concentration 90 nM)
# How it was run: as §1
# [8] = system: PPARg:RXRa 270nM:90nM, anti-RXR (NR concentration 270 nM, RXRa partner concentration 90 nM)
# How it was run: as §1
# [9] = system: PPARg:RXRa 30nM:10nM, anti-RXR (NR concentration 30 nM, RXRa partner concentration 10 nM)
# How it was run: as §1
# [10] = system: PPARg:RXRa 90nM:30nM, anti-RXR (NR concentration 90 nM, RXRa partner concentration 30 nM)
# How it was run: as §1
Sequence,PBM binding z-score [1],PBM binding z-score [2],PBM binding z-score [3],PBM binding z-score [4],PBM binding z-score [5],PBM binding z-score [6],PBM binding z-score [7],PBM binding z-score [8],PBM binding z-score [9],PBM binding z-score [10]
CCTAGCAGGCCAGGGTCAATCAAGCATTTCGCTT,3.41,2.94,-0.348,3.36,-1.18,4.23,0.925,1.66,-0.329,0.705
GCATATAGGTAATACAAGATGAAAGTCCGATTGT,0.0179,-0.186,-0.106,-0.218,-0.326,0.682,1.32,0.766,0.378,0.376
CCGACTGGGGCAAGGTTACCATAACGCACAGCCA,0.287,0.668,-0.166,0.835,-1.25,2.12,2.78,3.43,1.23,2.86
ATCTCTAGGTAAACAAGTTCAGTGAATGCCGAAC,0.431,1.06,1.16,0.55,0.583,1.04,0.677,0.774,0.448,0.709
CCTTACGGGTCACGCCAGGTTATAGCATCGGAGT,6.4,6.03,0.573,4.1,-0.0774,5.57,6.03,6.08,2.72,4.76
TCGAGTAGGTTACCAATGGAGCATTCAGCTTTCT,-0.291,0.37,-0.758,-0.00248,-1.32,0.92,0.264,1.16,1.33,1.08
TCTATTTGTTGAAGGGCAACCGACGAGTCCGTTT,0.938,1.22,0.754,0.891,1.45,0.93,0.0466,2.21,3.99,3.24
TAGCCTAGGTCAGATCGGGTCAGTATACGCTATA,2.96,2.75,0.202,2.43,-0.00739,2.8,1.19,1.5,0.171,1.08
GTGCCAAGGTGAATAGGTCGTTGATGAGTAGGCG,0.631,0.487,-0.344,0.408,-0.536,2.12,1.15,1.53,0.00309,0.77
CTACCAAGGTGAACAAGGTCGTTGATTACTATTC,1.47,1.38,0.19,1.91,-0.383,2.45,1.12,1.4,0.0996,0.622
TTAACAAGGTGAGCTGAGGTCGTTGATCCAACTC,1.71,1.21,-0.57,0.45,-0.886,1.72,0.604,0.987,0.415,0.24
TCATAAAGGTAAAGGTGAAAGTCGAACGATATGA,1.63,1.78,-0.143,1.63,-0.307,3.51,4.7,5.2,5.07,5.53
CAAACTAGGGCAAGAGGTCAAAGTCCGCTTCCCG,5.03,5.04,4.65,4.67,0.677,5.74,8.05,6.92,5.45,6.96
TAGCCTAGGTCAGCTCGGGCCAGTATACGCTATA,2.43,1.05,-0.68,0.599,-1.22,1.66,0.605,0.958,-0.317,0.418
GCATATAGATAATACAAGGTGAAAGTCCGATTGT,0.079,0.0374,0.245,0.117,-0.118,0.578,1.21,0.513,0.278,0.522
CCTTACGGGTCACGAGGTTATCGCACGACGAGCG,6.89,4.91,0.648,4.02,0.0453,5.78,7.31,6.79,3.29,5.64
ACTAGCAGGCCAAGGGGCACTCAAGATTAGTCCG,-0.336,-0.192,-0.413,0.0457,-0.63,1.63,4.11,4.46,2.5,4.64
CCTCGGCGGACAACAGGAGGTCAGAGCTGCCAGA,0.527,1.43,1.67,1.06,-1.27,1.68,-0.102,0.0174,-0.988,-0.415
GCTTGTAGATCAAGGTTATGAAAGACTAAGCTAA,0.138,0.572,-0.505,0.452,-0.591,1.3,0.656,0.989,0.21,0.553
CGAAAGAGGGCATGAGTTGATAGCAAATGCCGAT,0.277,0.423,-0.431,0.0383,-0.529,1.7,1.14,1.19,0.0878,0.644
GCGACTGGGGCATCAGCAGGTTACCGTAACTTAA,-0.346,-0.107,-0.365,0.443,-0.973,1.18,0.623,0.961,-0.441,-0.00586
ATCTCTAGGTAAAAGCTCAGTGAATCCCGAGGAT,-0.219,-0.28,-0.281,-0.514,0.446,0.485,1.13,2.55,1.27,2.35
CCTGCTAGGTCATGGGCAGCTAATCTACAGTATG,4.12,2.55,-0.0623,1.29,-0.864,3.72,2.82,3.2,0.94,1.97
